Most compounds without a hit are left out; they make up all but 6.2% or so of the library.
MARV entry inh – inhibitors of Marburg virus binding or cell entry; Marburg virus pseudotyped entry inhibition, cell reporter; Potency, µM (highest dose often 37.8 µM), for inactives: at the top dose activity change, negative = inhibition, usual class: inhibitors; actives 1.8% (n = 300,000); AID 540276; calls by dose curve; tested in HEK293 cells; also: potency is read from the fitted curve at half-maximal effect
Lassa entry inh – blocks Lassa virus binding to or entry into cells. Lassa virus pseudotype entry inhibition, cell reporter. Potency, µM (series often up to 37.9 µM), without a hit: at the highest dose activity change, negative = inhibition, hits mostly inhibitors. actives 1.2% (n = 300,000). AID 540256; calls by dose curve; tested in HEK293 cells; also: potency is read from the fitted curve at half-maximal effect; nearly all actives have a fitted effect of over 50% in size
HCMV inh – human cytomegalovirus inhibition; HFF cells, HCMV-luciferase reporter, 72 h; active compounds read low; actives 4.5% (n = 410,000); activity change, negative = inhibition, % at 57.5 µM; AID 1259415; in the data active = activity change below about -60%; inconclusive = no clear call, values can overlap the other calls; inactive = above about -39%
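Cell-based, HFFs, 1000 cells/well, 16 h 37C; cpds in DMSO + HCMV-luc, MOI 1 PFU/cell; 72 h 37C; OneGlo luminescence after 5 min RT; norm. to buffer vs Salinomycin 10uM.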
FMDV antiviral – foot and mouth disease virus antiviral activity. Potency, µM (doses to about 57.9 µM), inactives show at the top dose activity change, negative = inhibition, actives largely listed as inhibitors. actives 1.2% (n = 410,000). AID 1159524. FMDV antiviral cell-based qHTS; calls by dose curve; tested in HEK293T cells; also: read-out not given here; potency is read from the fitted curve at half-maximal effect; nearly all actives have a fitted effect of over 45% in size
* marks the source's active call; other numbers are inactive results; ? = inconclusive; nt = not tested or not shown; [ ] = dose if it differs, or a comment. % is scaled to controls: 0 for no effect and ±100 for the full control effect.

SMILES	MARV entry inh	Lassa entry inh	HCMV inh	FMDV antiviral
Cc1ncc2c(c1CNC(=O)c1ccc3c(c1)OCO3)CCN(C(=O)c1ccoc1)C2	nt	nt	nt	3.3%
O=C(Nc1nc(-c2ccc3ccccc3c2)cs1)C1CCN(S(=O)(=O)c2cccs2)CC1	-1.8%	?	-74.7*	?
CCOC(=O)C1CCN(C(=O)CSc2n[nH]c(-c3ccc(OC)cc3)n2)CC1	nt	-21.6%[46.1 µM]	36.2	-13.5%
O=C(O)c1ccc(N/N=C/c2c(F)cccc2Cl)cc1	nt	nt	?	31.6µM*
COCCCNC(NC(=O)c1ccc(Br)cc1)C(Cl)(Cl)Cl (configuration not stated)	5.8%	11.3%	-65.7*	0.0%
C=CCCC1(CCC)C(=O)C(=C(O)c2ccccc2)C(=O)C(CCC)=C1OC (configuration not stated)	-1.7%[14.2 µM]	nt	nt	nt
CCOC(=O)c1c(C)n(C)c2cc(CN(C)C)c(O)c(S(=O)(=O)c3ccccc3)c12	8.0%[46.1 µM]	-0.1%	-69.2*	7.6%
O=C(Nc1sc2c(c1C(=O)NCC1CCCO1)CCC2)c1cc(=O)c2ccccc2o1 (configuration not stated)	?	?	8.5	0.2%
Cc1cccc(NC(=O)c2cccc(OC(=S)N3CCOCC3)c2)c1C	9.0%	5.3%	7.4	7.1%
CC(C)(C)c1ccc(-n2ncc3c2CCCC3NC(=O)C2(C(N)=O)CC2)cc1 (configuration not stated)	nt	nt	-95.7*	?
COc1ccc(NC(=O)c2oc3ccccc3c2NC(=O)Cc2coc3ccc(C)cc23)cc1	2.0%[46.1 µM]	-19.5%[46.1 µM]	40.4	9.1%
Cc1ccc(-c2nc3ncccc3o2)cc1NC(=O)c1ccc(-c2cccc(Cl)c2C)o1	nt	27.0%[46.1 µM]	-2.7	?
O=C(Nc1ccc(Cl)c(S(=O)(=O)N2CCOCC2)c1)c1cn2ccccc2n1	30.8%[46.1 µM]	?	-24.2	20µM*
Cc1cc2nn(-c3ccc(F)cc3)nc2cc1N	5.01µM*	?	107.3	-29.8%
Cc1cc(C(=O)NCc2ccccc2)c2c(C)nn(-c3cccc(Cl)c3C)c2n1	nt	3.6%[46.1 µM]	13.1	-22.3%
Cc1cc(-c2ccnc(-n3ncc(C(=O)NCC4COCCO4)c3C)n2)c(C)s1 (configuration not stated)	nt	nt	nt	38.4%
c1ccc(Nc2nc(-c3ccccc3)ns2)cc1	10µM*	?	141.0	2.5%
CC(=O)N(Cc1cccnc1)c1nc2c(F)cc(F)cc2s1	nt	-16.1%[46.1 µM]	0.0	-5.8%
CCCCCn1ccc(=O)c2c(C(F)(F)F)nccc21	?	?	-66.2*	?
CCSc1ncc(Cl)c(C(=O)Nc2ccccc2OC)n1	nt	nt	55.8	-13.0%
COc1ccc(Cl)cc1C(=O)Nc1ccc(S(=O)(=O)N2CCCC2)cc1	12.9%	-1.6%	-101.5*	-20.2%
C/C(=N/NC(=O)c1ccncc1)c1ccccc1	?	-2.4%	16.1	30.0%
Cc1ccc(/C=C2/SC(=S)N(CCC(=O)N3CCN(C)CC3)C2=O)cc1	?	2.8%	-74.1*	16.3%
O=S(=O)(CC(CN1CCCC1)N1CCCC1)c1ccc2ccccc2c1 (configuration not stated)	18.3µM*	10.3µM*	-101.6*	0.0%
Cc1ccc(NC(=O)C2CCN(S(=O)(=O)c3cccs3)CC2)cc1	?	?	-28.1	-19.4%
SMILES	MARV entry inh	Lassa entry inh	HCMV inh	FMDV antiviral
CCc1ccccc1Nc1cc(C(=O)NC2CCC(C)CC2)c2ccccc2n1 (configuration not stated)	1.2%[46.1 µM]	?	-82.3*	54.2%
O=C(Nc1nc(-c2ccc(F)c(F)c2)cs1)C1=COCCO1	nt	nt	-24.0	5.9%
O=C(c1n[nH]c2c1CCCC2)N1CCC(n2c(C3CCCO3)nc3ccccc32)CC1 (configuration not stated)	nt	nt	nt	-3.2%
O=c1c2ccccc2nc(/C=C/c2ccc([N+](=O)[O-])o2)n1-c1ccc(O)cc1	3.16µM*	?	-100.5*	?
CCOC(=O)C1=C(c2ccccc2)NC(=O)NC1c1ccc(O)c(Cl)c1 (configuration not stated)	nt	nt	-101.6*	8.91µM*
N[C@]1(C(=O)O)CC[C@@H](C(=O)O)C1 (racemic)	nt	nt	nt	-6.8%
Cn1cccc1C(=O)N1CCC2(CCN(Cc3ccc(C#N)cc3)CC2)CC1	nt	nt	nt	-23.2%
Cc1cc(C(=O)N/N=C/c2ccc([N+](=O)[O-])o2)c(C)o1	nt	nt	-60.7*	?
